Measured values as given in the antibiotic and cytotoxicity screens of Wong et al. (2023).
The whole screen tested about 39,000 compounds, of which about 3,300 (8.5%) were called active. Shown is part of a subset that was picked to be rich in actives.

Each compound was assayed on HepG2 (assay: cytotoxicity call (relative viability < 0.9)). Details: 10 µM.

Row | SMILES | cytotoxicity call
1 | CCN(CCO)CCCC(C)Nc1ccnc2cc(Cl)ccc12.O=S(=O)(O)O (centres undefined) | active
2 | COCCOC(=O)N1C(=O)[C@@]2(c3cc(C#Cc4ccc(OC)cc4)ccc31)[C@H](C(=O)N1CCCCCCC1)[C@H]1C(=O)O[C@H](c3ccccc3)[C@H](c3ccccc3)N1[C@@H]2c1ccc(O)cc1 | inactive
3 | COc1ccc(S(=O)(=O)Nc2ccc3c(c2)C(=O)N([C@H](C)CO)C[C@H](C)[C@@H](CN(C)Cc2ccc(Oc4ccccc4)cc2)O3)cc1 | active
4 | OCCN1CCN(CCCN2c3ccccc3Sc3ccc(Cl)cc32)CC1 | active
5 | C[C@@H]1CN([C@@H](C)CO)C(=O)c2cc(NC(=O)Nc3ccc(C(F)(F)F)cc3)ccc2O[C@@H]1CN(C)Cc1ccccc1 | active
6 | C[C@H](CO)N1C[C@H](C)[C@H](CN(C)Cc2ccc(C(F)(F)F)cc2)OCCCC[C@H](C)Oc2ccc(NC(=O)CCC(F)(F)F)cc2C1=O | inactive
7 | O=C(C[C@H]1CC[C@H]2[C@@H](COC[C@H](O)CN2C(=O)Nc2cccc(Cl)c2)O1)NCc1ccccc1F | inactive
8 | CC(C)NC(=O)N(C)C[C@@H]1Oc2ccc(NC(=O)Cc3ccccc3)cc2CC(=O)N([C@@H](C)CO)C[C@@H]1C | inactive
9 | CCc1oc2ccccc2c1C(=O)c1cc(Br)c(O)c(Br)c1 | active
10 | CCOC(=O)c1c(CN2CCN(c3ccccc3C)CC2)n(-c2ccccc2)c2cc(Br)c(O)cc12 | inactive
11 | CC(C)c1cn(CC[C@@H]2CC[C@H](N)[C@@H](CO)O2)nn1 | inactive
12 | CCOC(=O)Cc1csc(/C(=N/O)C(N)=O)n1 | inactive
13 | COc1ccc(S(=O)(=O)Nc2ccc3c(c2)C(=O)N([C@H](C)CO)C[C@@H](C)[C@@H](CN(C)CC2CCCCC2)OCCCC[C@@H](C)O3)cc1 | active
14 | Cc1noc(C)c1S(=O)(=O)Nc1ccc2c(c1)C(=O)N([C@@H](C)CO)C[C@H](C)[C@@H](CN(C)C(=O)Nc1ccc(C(F)(F)F)cc1)OCCCC[C@H](C)O2 | active
15 | NNC(=O)c1cccc(C(=O)NO)c1 | inactive
16 | Cc1ccc(S(=O)(=O)Nc2ccc3c(c2)C(=O)N([C@H](C)CO)C[C@@H](C)[C@@H](CN(C)C(=O)Nc2ccc4c(c2)OCO4)OCCCC[C@H](C)O3)cc1 | inactive
17 | Cc1noc(C)c1NC(=O)Nc1ccc2c(c1)CC(=O)N([C@H](C)CO)C[C@@H](C)[C@H](CN(C)Cc1ccc(C(F)(F)F)cc1)O2 | inactive
18 | C[C@@H]1CN([C@@H](C)CO)S(=O)(=O)c2ccc(C#Cc3ccncc3)cc2O[C@H]1CN(C)C(=O)Nc1ccc2c(c1)OCO2 | active
19 | C[C@@H]1CN([C@@H](C)CO)C(=O)Cc2cc(NC(=O)Nc3ccccc3)ccc2O[C@@H]1CN(C)Cc1ccc(-c2ccccc2)cc1 | inactive
20 | COc1ccc(NC(=O)Nc2ccc3c(c2)C(=O)N([C@@H](C)CO)C[C@@H](C)[C@@H](CN(C)Cc2ccc(Oc4ccccc4)cc2)O3)cc1 | active
21 | C[C@@H]1CN([C@H](C)CO)C(=O)c2cc(C#CC3(O)CCCC3)cnc2O[C@@H]1CN(C)C(=O)CN(C)C | inactive
22 | CO[C@H]1CN(C)C(=O)c2cc(NC(=O)Nc3ccccc3)ccc2OC[C@@H](C)N(C(=O)CN(C)C)C[C@H]1C | inactive

Row | SMILES | cytotoxicity call
23 | Cc1ccc(S(=O)(=O)Nc2cccc3c2O[C@H](CN(C)S(=O)(=O)c2cccs2)[C@@H](C)CN([C@@H](C)CO)C3=O)cc1 | inactive
24 | Cc1ccc(S(=O)(=O)N(C)C[C@H]2OCCCC[C@@H](C)Oc3ccc(NC(=O)NC4CCCCC4)cc3C(=O)N([C@@H](C)CO)C[C@@H]2C)cc1 | active
25 | COCCOC(=O)N1C(=O)[C@@]2(c3cc(C#CCCO)ccc31)[C@H](C(=O)N1CCc3cc(OC)c(OC)cc3C1)[C@H]1C(=O)O[C@H](c3ccccc3)[C@H](c3ccccc3)N1[C@@H]2c1ccccc1OCCO | active
26 | C[C@@H]1CN([C@H](C)CO)C(=O)c2cc(C#CC3(O)CCCC3)cnc2O[C@H]1CN(C)C(=O)Cc1cccnc1 | inactive
27 | C[C@@H]1CCCCO[C@H](CN(C)Cc2ccc(C(=O)O)cc2)[C@@H](C)CN([C@H](C)CO)C(=O)c2cc(NS(=O)(=O)c3ccccc3)ccc2O1 | inactive
28 | CC(C)NC(=O)Nc1ccc2c(c1)C(=O)N([C@H](C)CO)C[C@@H](C)[C@H](CN(C)S(=O)(=O)c1cn(C)cn1)O2 | inactive
29 | C[C@@H]1CN([C@@H](C)CO)C(=O)c2cccc(NC(=O)Nc3ccc(F)cc3)c2O[C@H]1CN(C)Cc1ccc(-c2ccccc2)cc1 | inactive
30 | COc1ccc(NC(=O)Nc2ccc3c(c2)CC(=O)N([C@@H](C)CO)C[C@H](C)[C@H](CN(C)Cc2ccc(Oc4ccccc4)cc2)O3)cc1 | active
31 | COCc1nc(C)c(CN)s1 | inactive
32 | C[C@H](CO)N1C[C@H](C)[C@H](CN(C)Cc2ccc(C(=O)Nc3ccccc3N)cc2)Oc2ccc(NC(=O)Nc3ccc4c(c3)OCO4)cc2C1=O | inactive
33 | C[C@@H]1CN([C@@H](C)CO)C(=O)c2cccc(NS(=O)(=O)c3cccs3)c2O[C@H]1CN(C)S(=O)(=O)c1ccc(F)cc1 | inactive
34 | CC(C)C[C@@H](N)C(=O)N[C@H]1C(=O)N[C@@H](CC(N)=O)C(=O)N[C@H]2C(=O)N[C@H]3C(=O)N[C@H](C(=O)N[C@H](C(=O)O)c4cc(O)cc(O)c4-c4cc3ccc4O)[C@H](O)c3ccc(c(Cl)c3)Oc3cc2cc(c3O[C@@H]2O[C@H](CO)[C@@H](O)[C@H](O)[C@H]2O[C@H]2C[C@](C)(N)[C@H](O)[C@H](C)O2)Oc2ccc(cc2Cl)[C@H]1O | inactive
35 | C[C@@H]1CCCCO[C@@H](CN(C)C(=O)Nc2ccc(C(F)(F)F)cc2)[C@@H](C)CN([C@H](C)CO)C(=O)c2cc(NS(=O)(=O)c3cn(C)cn3)ccc2O1 | inactive
36 | CCN(CC)CCNC(=O)c1cc(Br)c(N)cc1OC | inactive
37 | C[C@@H]1CN([C@@H](C)CO)C(=O)c2cc(NS(=O)(=O)c3cn(C)cn3)ccc2O[C@@H]1CN(C)C(=O)Nc1ccccc1 | inactive
38 | C[C@H](CO)N1C[C@H](C)[C@H](CN(C)Cc2ccc(C(F)(F)F)cc2)OCCCC[C@H](C)Oc2ccc(NS(=O)(=O)c3cn(C)cn3)cc2C1=O | inactive
39 | C[C@@H]1CCCCO[C@@H](CN(C)Cc2ccc(C(=O)O)cc2)[C@@H](C)CN([C@H](C)CO)C(=O)c2cc(NC(=O)Nc3cccc4ccccc34)ccc2O1 | inactive
40 | CC(C)=CCc1c2c(c3occ(-c4ccc(O)cc4)c(=O)c3c1O)C=CC(C)(C)O2 | inactive
41 | O=C(C1=C[C@@H](C2CC2)C[C@@H](OCc2ccc(CO)cc2)O1)N1CCN(Cc2ccc3c(c2)OCO3)CC1 | inactive
42 | C[C@@H]1CN([C@H](C)CO)C(=O)c2cc(NC(=O)C3CCCCC3)ccc2O[C@@H]1CN(C)C(=O)Nc1ccc(C(F)(F)F)cc1 | inactive
43 | CC(C)(C)NCC(O)c1cc(O)cc(O)c1.O=S(=O)(O)O (centres undefined) | inactive
44 | C[C@@H]1CCCCO[C@H](CN(C)Cc2ccc3c(c2)OCO3)[C@@H](C)CN([C@H](C)CO)C(=O)c2cc(NS(=O)(=O)c3ccc(Cl)cc3)ccc2O1 | inactive

Row | SMILES | cytotoxicity call
45 | CC(C)c1c(C(=O)Nc2ccccc2)c(-c2ccccc2)c(-c2ccc(F)cc2)n1CC[C@@H](O)C[C@@H](O)CC(=O)O | inactive
46 | C[C@H]1CCCCO[C@H](CN(C)Cc2ccc(C(F)(F)F)cc2)[C@@H](C)CN([C@@H](C)CO)C(=O)c2cc(NC(=O)CCCN(C)C)ccc2O1 | active
47 | C[C@@H]1CN([C@@H](C)CO)S(=O)(=O)c2ccc(C#Cc3ccncc3)cc2O[C@H]1CN(C)S(=O)(=O)c1ccc(F)cc1 | active
48 | C[C@@H]1CCCCO[C@H](CN(C)C(=O)Nc2ccc(C(F)(F)F)cc2)[C@@H](C)CN([C@H](C)CO)C(=O)c2cc(NS(=O)(=O)c3ccc(F)cc3)ccc2O1 | inactive
49 | Cc1ccccc1C(OCCN(C)C)c1ccccc1.O=C(O)CC(O)(CC(=O)O)C(=O)O (centres undefined) | inactive
50 | COc1ccc([Si](C)(C)[C@H]2[C@H](CCO)O[C@@]3(C(=O)N(Cc4ccc(N5C(=O)c6ccccc6Oc6ccccc65)cc4)c4ccccc43)[C@@H]2C)cc1 | active
51 | C[C@H](CO)N1C[C@H](C)[C@H](CN(C)Cc2ccc(Cl)c(Cl)c2)Oc2ccc(NS(=O)(=O)c3ccccc3)cc2C1=O | inactive
52 | C[C@@H]1CCCCO[C@H](CN(C)C(=O)Nc2ccc(C(F)(F)F)cc2)[C@H](C)CN([C@H](C)CO)C(=O)c2cc(NC(=O)Nc3ccccc3)ccc2O1 | inactive
53 | O=S(=O)(c1cccc2cnccc12)N1CCCNCC1 | active
54 | C[C@@H]1CN([C@H](C)CO)C(=O)c2cc(NC(=O)Nc3ccc(C(F)(F)F)cc3)ccc2O[C@H]1CN(C)C(=O)Nc1ccc2c(c1)OCO2 | inactive
55 | COc1cc(OC)nc([C@@H](NC(=O)C2CCN(CCN3C(=O)c4ccccc4C3=O)CC2)c2ccc(F)cc2)n1 | inactive
56 | C[C@@H]1CN([C@H](C)CO)C(=O)Cc2cc(NC(=O)Nc3ccc(F)cc3)ccc2O[C@@H]1CN(C)S(=O)(=O)c1cn(C)cn1 | inactive
57 | C[C@@H]1CN(S(=O)(=O)N2CCN(C(=O)c3[nH]nc4ccccc34)CC2)C[C@H](C)O1 | inactive
58 | COc1ncc(NC(=O)C2CC2)c(OC)n1 | inactive
59 | CCNC(=O)C[C@@H]1CC[C@H]2[C@@H](COc3ccc(NS(=O)(=O)c4ccccc4C)cc3C(=O)N2C)O1 | inactive
60 | Cc1noc(C)c1NC(=O)Nc1ccc2c(c1)CC(=O)N([C@H](C)CO)C[C@H](C)[C@H](CN(C)S(=O)(=O)c1cn(C)cn1)O2 | inactive
61 | C[C@H]1CCCCO[C@H](CN(C)S(=O)(=O)c2ccc(Cl)cc2)[C@@H](C)CN([C@@H](C)CO)C(=O)c2cc(NC(=O)c3ccccc3)ccc2O1 | active
62 | O=C(O)C[C@@H]1C=C[C@@H](NC(=O)c2ccncc2)[C@H](CO)O1 | inactive
63 | C[C@@H]1CN([C@H](C)CO)C(=O)c2cccc(NC(=O)Nc3ccc(F)cc3)c2O[C@H]1CN(C)Cc1ccc(C(=O)Nc2ccccc2N)cc1 | inactive
64 | C[C@@H]1CN([C@H](C)CO)C(=O)c2cc(NC(=O)Nc3ccc4c(c3)OCO4)ccc2O[C@@H](C)CCCCO[C@H]1CN(C)Cc1ccc2c(c1)OCO2 | inactive
